Reference: PubChem BioAssay AID1159580 (chemical genetic matrix, 2015)
Several values for one entry are separate records, joined by “and”; a condition that tells them apart may be missing. Equal values may be shown once. The campaign covered roughly 5,500 compounds. About 2,000 (36%) were called active. Inconclusive results (about 18%) are left out. No stated cut-off is given here; in the data, active means normalized growth mostly below about 0.91 (no sharp cut-off); inconclusive means no clear call, values can overlap the other calls; inactive means mostly above about 0.92. The list shows a part of the results.

Assay: chemical genetic growth profiling, strain panel (AID 1159580);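 further: tested at 20 µM; growth read once vehicle control cultures reached saturation at 30 °C; 1 = growth at the plate median or of vehicle wells; lower values mean less growth of the strain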
Details: S. cerevisiae deletion strains, growth OD

Measured: normalized growth

CC1CC[C@@]2(OC1)O[C@H]1CC3C4CC[C@@H]5C[C@@H](O)CC[C@]5(C)C4CC[C@]3(C)[C@H]1[C@@H]2C (stereo partly specified)
inactive: locus YAL013W, strain DEP1, active compounds read low 1.03 | locus YAL021C, strain ccr4, active compounds read low 1.05 | locus YAL026C, strain drs2, active compounds read low 1.02 | locus YAL030W, strain snc1, active compounds read low 1.03 | locus YBL061C, strain skt5, active compounds read low 1.02 | locus YBR009C, strain hhf1, active compounds read low 1.01 | locus YBR021W, strain FUR4, active compounds read low 1.02 | locus YBR023C, strain chs3, active compounds read low 1.05 | locus YBR171W, strain sec66, active compounds read low 1.04 | locus YBR229C, strain ROT2, active compounds read low 1.01 | locus YBR231C, strain swc5, active compounds read low 1.02 | locus YBR279W, strain paf1, active compounds read low 1.02 | locus YCL011C, strain gbp2, active compounds read low 1.06 | locus YCL016C, strain dcc1, active compounds read low 1.02 | locus YCL029C, strain bik1, active compounds read low 1.01 | locus YCL061C, strain MRC1, active compounds read low 1.02 | locus YCL069W, strain vba3, active compounds read low 1.05 | locus YCR088W, strain abp1, active compounds read low 1.03 | locus YDL005C, strain med2, active compounds read low 1.03 | locus YDL035C, strain GPR1, active compounds read low 1.07 | locus YDL040C, strain nat1, active compounds read low 1.02 | locus YDL074C, strain BRE1, active compounds read low 1.11 | locus YDL101C, strain DUN1, active compounds read low 1.02 | locus YDL134C, strain PPH21, active compounds read low 1.03 | locus YDL185W, strain tfp1, active compounds read low 1 | locus YDL192W, strain arf1, active compounds read low 1.01 | locus YDR001C, strain nth1, active compounds read low 1.05 | locus YDR069C, strain doa4, active compounds read low 1.06 | locus YDR101C, strain arx1, active compounds read low 1.01 | locus YDR137W, strain rgp1, active compounds read low 0.984 | locus YDR150W, strain NUM1, active compounds read low 1.03 | locus YDR159W, strain sac3, active compounds read low 1.01 | locus YDR162C, strain NBP2, active compounds read low 1.04 | locus YDR297W, strain sur2, active compounds read low 1.02 | locus YDR318W, strain mcm21, active compounds read low 1.01 | locus YDR334W, strain swr1, active compounds read low 1.05 | locus YDR335W, strain msn5, active compounds read low 1.06 | locus YDR388W, active compounds read low 1.02 | locus YDR392W, strain spt3, active compounds read low 1.03 | locus YDR502C, strain sam2, active compounds read low 0.997 | locus YEL003W, strain gim4, active compounds read low 1.08 | locus YEL061C, strain CIN8 (second series), active compounds read low 1.08 | locus YER015W, strain faa2, active compounds read low 1.03 | locus YER016W, strain bim1, active compounds read low 1.02 | locus YER110C, active compounds read low 0.997 | locus YER155C, strain BEM2 (second series), active compounds read low 1.09 | locus YER155C, strain BEM2, active compounds read low 1 | locus YER167W, strain BCK2, active compounds read low 1.02 | locus YFR010W, strain ubp6, active compounds read low 1.06 | locus YGL078C, strain dbp3, active compounds read low 1.02 | locus YGL086W, strain mad1, active compounds read low 1 | locus YGL167C, strain pmr1, active compounds read low 1.02 | locus YGL173C, strain kem1, active compounds read low 1.02 | locus YGL227W, strain vid30, active compounds read low 1.03 | locus YGL240W, strain doc1, active compounds read low 1.02 | locus YGL248W, strain PDE1, active compounds read low 1.06 | locus YGL253W, strain hxk2, active compounds read low 1.07 | locus YGR135W, strain pre9, active compounds read low 1.01 | locus YGR252W, strain gcn5, active compounds read low 1.05 | locus YHR013C, strain ard1, active compounds read low 1.04 | locus YHR027C, strain rpn1, active compounds read low 1.03 | locus YHR030C, strain SLT2, active compounds read low 0.965 | locus YHR079C, strain IRE1 (second series), active compounds read low 0.993 | locus YHR079C, strain IRE1, active compounds read low 0.97 | locus YHR094C, strain hxt1, active compounds read low 1.01 | locus YHR129C, strain ARP1, active compounds read low 1.05 | locus YIL066C, strain RNR3, active compounds read low 1.03 | locus YIL073C, strain SPO22, active compounds read low 1.12 | locus YIL125W, strain kgd1, active compounds read low 0.999 | locus YIR030C, strain dcg1, active compounds read low 1 | locus YJL092W, strain hpr5, active compounds read low 1.02 | locus YJL095W, strain BCK1 (second series), active compounds read low 1.01 | locus YJL095W, strain BCK1, active compounds read low 1.06 and 0.993 | locus YJL115W, strain asf1, active compounds read low 1.03 | locus YJL134W, strain LCB3, active compounds read low 1.02 | locus YJL164C, strain tpk1, active compounds read low 1.02 | locus YJL166W, strain qcr8, active compounds read low 1.02 | locus YJL168C, strain set2, active compounds read low 0.988 | locus YJL187C, strain SWE1 (second series), active compounds read low 1.04 | locus YJL187C, strain SWE1, active compounds read low 1.01 | locus YJR043C, strain POL32, active compounds read low 1.05
active: locus YDR195W, strain ref2 1.17 [resistant] | locus YEL037C, strain rad23, active compounds read low 1.2 [resistant] | locus YER111C, strain swi4, active compounds read low 1.28 [resistant] | locus YHR142W, strain chs7, active compounds read low 1.18 [resistant] | locus YJL154C, strain vps35, active compounds read low 1.11 [resistant]
